# The list is not random: actives were taken first. Their share in the collection is about 21%.
# HCV inhibitor = qHTS Assay for Inhibitors of Hepatitis C Virus (HCV); Huh7.5.1 HCVcc-Cre infection, luciferase reporter, 44 h; Potency, µM (series often up to 41.8 µM), for inactives: at the top dose activity change, negative = inhibition, usual class: inhibitors; 3.4% of 340,000 active; also: potency is read from the fitted curve at half-maximal effect; % is scaled to controls: 0 for no effect and ±100 for the full control effect
#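 A cell-based infection assay in which seeded cells (1,000 per well) receive test compound after 4 h, are inoculated with HCVcc-Cre at approximately 0.5 moi, and are incubated 44 h before luminescence detection.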
# Shiga inhibitor = A qHTS for Small Molecule Inhibitors of Shiga Toxin | Vero cells, Shiga toxin protein synthesis inhibition reporter | inhibition, % at 38.7 µM | 9.2% of 290,000 active | AID 2315, 2010; in the data active = inhibition mostly above about 28%, no sharp cut-off; inactive = mostly below about 43%; also: 0% is about no effect
# Pf growth 48h = Primary qHTS for delayed death inhibitors of the malarial parasite plastid, 48 hour incubation; P. falciparum luciferase growth in erythrocytes, 48 h; Potency, µM (top dose mostly 28.7 µM), for the others: top-dose activity change, negative = inhibition, actives largely listed as inhibitors; 5.9% of 310,000 active; AID 504832, 2011; also: potency is read from the fitted curve at half-maximal effect; % is scaled to controls: 0 for no effect and ±100 for the full control effect
#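 Here the parasites carry a stable luciferase gene and grow inside erythrocytes in Albumax-based RPMI medium with compound for one erythrocytic cycle. Activity is scored as loss of luminescent signal.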
# AMA1 RON2 block = qHTS for Inhibitors of AMA1-RON; Towards Development of Antimalarial Drug Lead: Primary Screen | Plasmodium falciparum AMA1 (3D7) - RON2 peptide interaction | AlphaScreen AMA1-biotinylated RON2 peptide binding | Potency, µM (top dose mostly 58.2 µM), for inactives: at the top dose activity change, negative = inhibition, actives largely listed as inhibitors | 0.2% of 360,000 active;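 also: potency is read from the fitted curve at half-maximal effect; 0% = vehicle wells and -100% = peptide control; nearly all actives have a fitted effect of over 45% in size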
#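 AMA1 (3D7) with his tag at 25 nM final met compounds first, then biotinylated RON2 peptide at 25 nM; detection used donor plus acceptor beads, 10 µg/mL apiece, read by AlphaScreen after 30 min at room temperature.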
# CHX counter = Cycloheximide Counterscreen for Small Molecule Inhibitors of Shiga Toxin; max response, %; 12% of 300,000 active; AID 2314, 2010; cell reporter, cycloheximide protein synthesis inhibition counterscreen; in the data active = max response mostly above about 13%, no sharp cut-off; inactive = mostly below about 14%; also: read at 38.3 µM for the half of the compounds with a filed dose; 0% is about no effect
# Pf growth 96h = Primary qHTS for delayed death inhibitors of the malarial parasite plastid, 96 hour incubation; P. falciparum luciferase reporter growth, 96 h; Potency, µM (top dose mostly 28.7 µM), for the others: at the top dose activity change, negative = inhibition, most hits filed as inhibitors; 6.9% of 320,000 active; also: potency is read from the fitted curve at half-maximal effect; % is scaled to controls: 0 for no effect and ±100 for the full control effect
#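 P. falciparum expressing integrated firefly luciferase grown in erythrocytes (2% hematocrit, 0.05% parasitemia final) with compounds for 96 hours at 37 C, 5% CO2. Growth inhibition read as loss of luminescence after adding luciferase detection reagent.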
# An asterisk follows results filed as active; u = inconclusive; x = not tested or not shown; + = active, no number; [ ] = dose if it differs, or a comment. Unless noted, calls follow the shape of the dose curve; as a rule, active = well fitted curve in the direction sought with a large enough effect; inconclusive = small, poorly fitted or top-dose-only effect, or another doubt; inactive = no such curve, though single readings can be large; an effect the other way counts as inactive or inconclusive.
SMILES,HCV inhibitor,Shiga inhibitor,Pf growth 48h,AMA1 RON2 block,CHX counter,Pf growth 96h
CC(=O)Nc1ccc(NC(=S)NC(=O)/C=C/c2ccc(Cl)cc2)cc1,6%,-5,2%,7%,-2,5%
Cc1nnc2sc(SCC(=O)Nc3cccc(Cl)c3)nn2c1=O,-11%,4,-23%,85%,5,u
COc1cc2ccccc2cc1C(=O)NNC(=O)c1ccccc1O,x,7,u,x,-3,u
CCOc1cc(CNc2ccc3c(c2)OCCO3)cc(Br)c1OC,0.79µM*,6,x,u,11,u
CC(C)=CCN1CCN(Cc2ccc(Sc3nncn3C)o2)CC1CCO (stereo not given),0%,3,18%,8%,-5,21%
CC(NC(=O)c1ccc(Cl)c(S(=O)(=O)N2CCCCCC2)c1)c1cccnc1 (stereo not given),13µM*,x,12µM*,-2%,x,u
COC(=O)C(CO)NC(=O)C1CCCN1C(=O)CNC(=O)OCc1ccccc1 (stereo not given),8%,5,-9%,-9%,-9,0%
Cc1cc(C)n(-c2nc(SCCN(C)C)c3c4c(sc3n2)CCCC4)n1,u,25,u,20%,-2,12µM*
COc1ccc(CNC(=O)CSc2nn3c(=O)c(C(C)(C)C)nnc3s2)cc1OC,u,-7,u,48%,-1,u
O=C(Nc1ccc2c(c1)OCCO2)C1c2ccccc2OCC(=O)N1Cc1cccnc1 (stereo not given),x,x,x,1%,x,x
CC(=O)c1ccc(Nc2cc(C)nc3ccc(C)cc23)cc1,u,15,3.7µM*,8%,10,4%
COc1ccc(S(=O)(=O)N2CCCCC2)cc1NC(=O)c1ccc(N2CCCC2=O)cc1,-10%,x,9.3µM*,-6%,x,u
OC(COc1ccc(CNCCc2ccccc2F)cc1)CN1CCCCC1 (stereo not given),u,6,6.6µM*,-2%,1,-12%
CNS(=O)(=O)c1ccc(NCC2COc3ccccc3O2)c([N+](=O)[O-])c1 (stereo not given),u,-5,13%,-1%,16*,-12%
CCOC(=O)c1c(C)c[nH]c1C,-1%,-10,-5%,-4%,4,2%
COc1ccccc1Nc1nc(N)nc(-c2cc3ccccc3o2)n1,u,+,38%,3%,33*,32%
CC(=O)Nc1ccc(S(=O)(=O)N(C)Cc2cnn(C)c2)cc1,17%,-4,12%,-1%,2,78%
O=C1/C(=C/c2c[nH]c3ccccc23)CCC/C1=C\c1c[nH]c2ccccc12,u,-1,u,-11%,-2,-6%
Cc1sc(NC(=O)CN(Cc2ccc(F)cc2)C(=O)C(C)(C)C)c(C(N)=O)c1C,3%,13,-23%,60%,-1,7.4µM*
Cc1cc(C)nc(NC(=O)COc2cc(Cl)cc(Cl)c2)n1,6%,-5,x,-12%,-2,-2%
COc1ccccc1N(CC(=O)Nc1cc(S(=O)(=O)N(C)C)ccc1C)S(=O)(=O)c1cccs1,-16%,x,x,9%,x,x
COc1ccc(/C=C(/C(=O)c2cccs2)N2C=CC=CC2=C(C#N)C#N)cc1,u,47*,68%,-11%,41*,57%
COc1ccc(C(=O)C(c2ccccc2)N2CCOCC2)cc1 (stereo not given),15%,-7,u,0%,4,u

# High-throughput results deposited in PubChem BioAssay by National Center for Advancing Translational Sciences (NCATS).
